Records with an inconclusive call do not appear. A call without a number means that no potency is given here. Activity calls are given as the source filed them. Calls come from the whole dose curve; as a rule, active = well fitted curve in the direction sought with a large enough effect; inconclusive = small, poorly fitted or top-dose-only effect, or another doubt; inactive = no such curve, though single readings can be large or run the other way.
target: Metallo-beta-lactamase type 2 (Klebsiella pneumoniae) (UniProt C7C422); assay: qHTS to identify inhibitors of the New Delhi Metallo-beta-lactamase (NDM): assay validation screen against the NCATS LOPAC Collection (AID 1794843); details: NDM-1 enzyme, nitrocefin hydrolysis, absorbance 485 nm; series mostly up to 38.4 µM;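 note: nitrocefin turnover by NDM-1 measured as 485 nm absorbance at plateau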
Sequence (C7C422 whole entry, looked up): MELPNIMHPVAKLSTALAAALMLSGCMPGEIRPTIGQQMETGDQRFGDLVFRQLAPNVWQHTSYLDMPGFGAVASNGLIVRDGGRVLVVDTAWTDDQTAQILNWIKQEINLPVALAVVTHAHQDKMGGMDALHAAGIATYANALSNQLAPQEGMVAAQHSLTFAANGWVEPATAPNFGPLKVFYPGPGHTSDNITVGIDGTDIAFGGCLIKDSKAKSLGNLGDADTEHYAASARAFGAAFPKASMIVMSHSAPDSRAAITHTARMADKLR
Method in brief: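 NDM-1 at 2 nM final in 50 mM HEPES pH 7.0 with 1 uM ZnSO4 and 0.01% Tween20 was preincubated with library compounds in DMSO. Nitrocefin (50 uM stock) was then added, and absorbance at 485 nm was read at the kinetic plateau.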

For `CC[C@H](NC(=O)c1c(C)c(-c2ccccc2)nc2ccccc12)c1ccccc1`, which Potency is on record?
Its Potency is “inactive”.

For `O=c1[nH]c2ccccc2c2ccccc12`, which Potency is on record?
The Potency was “inactive”.

Which Potency does the source give for `COC(=O)C1=C(C)NC(C)=C([N+](=O)[O-])C1c1ccccc1C(F)(F)F` (stereo not given) here?
Its Potency is “inactive”.

With `Cc1cc2c(cc1Cl)N(C(=O)Nc1ccnc3ccccc13)CC2` as the compound, how does the Potency read?
Its Potency is “inactive”.

How did the Potency turn out when `NCCS(=O)O` was run?
Its Potency is “inactive”.

Which Potency does the source give for `NC(N)=NC(N)=Nc1cccc(Cl)c1` here?
Its Potency is “inactive”.

How did the Potency turn out when `CN(CC[C@@H](Oc1ccc(C(F)(F)F)cc1)c1ccccc1)CC(=O)O` was run?
The Potency was “inactive”.

`CN1CCc2cc(Cl)c(O)cc2[C@@H](c2ccccc2)C1` was tested. Which Potency did it give?
The Potency was “inactive”.

Which Potency does the source give for `NC(N)=N[C@@H](CCC(=O)O)C(=O)O` here?
The Potency was “inactive”.

For `O=C(c1ccc2c(c1)OCCO2)N1CCCCC1`, which Potency is on record?
The Potency was “inactive”.

How did the Potency turn out when `CC(C)(C)c1cc(/C=C(\C#N)C(N)=S)cc(C(C)(C)C)c1O` was run?
The Potency was “inactive”.

For `OC1(c2ccc(Cl)cc2)CCN(Cc2c[nH]c3ccccc23)CC1`, which Potency is on record?
The Potency was “inactive”.

Which Potency does the source give for `COC(=O)[C@H](NC(=O)c1cc(-c2ccccc2)nc2ccccc12)c1ccccc1` here?
The Potency was “inactive”.

`CCCCS(=N)(=O)CC[C@H](N)C(=O)O` (stereo not given in full) was tested. Which Potency did it give?
Its Potency is “inactive”.

With `Cc1ccc([N+](=O)[O-])cc1S(=O)(=O)N(C)C` as the compound, how does the Potency read?
Its Potency is “inactive”.

With `CC(=O)SC1CC2=CC(=O)CC[C@]2(C)C2CC[C@@]3(C)C(CC[C@@]34CCC(=O)O4)C12` (stereo not given in full) as the compound, how does the Potency read?
Its Potency is “inactive”.

`O=C(O)c1ccccc1Nc1ccccc1` was tested. Which Potency did it give?
Its Potency is “inactive”.

For `CCCCCCCCCCCCCCSCC(=O)O`, which Potency is on record?
The Potency was “inactive”.

With `COc1cc2c(CCNC(C)=O)c[nH]c2cc1O` as the compound, how does the Potency read?
Its Potency is “inactive”.

How did the Potency turn out when `Cn1cc(C(=O)OCC2CCN(CCNS(C)(=O)=O)CC2)c2ccccc21` was run?
The Potency was “inactive”.

From PubChem BioAssay (NCATS)
